Measured values reported in PubChem BioAssay (Tox21).
Inconclusive results are not listed. A call without a number means that no potency is given here. Activity calls are given as the source filed them. Unless noted, calls come from the whole dose curve; as a rule, active = well fitted curve in the direction sought with a large enough effect in the repeat runs; inconclusive = weak or mixed curves; inactive = no such curve, though single readings can be large; an effect the other way counts as inactive or inconclusive.

Columns and labels:
[1] = qHTS assay for small molecule agonists of the p53 signaling pathway (AID 651631; calls by dose curve; note: nearly all actives have a fitted effect of over 15% in size; note: potency is the fitted concentration of half-maximal effect); conditions: HCT-116 p53RE-bla reporter, beta-lactamase FRET ratio, 16 h; series mostly up to 73.3 µM
Summary of the method: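 Readout was fluorescence from the LiveBLAzer FRET substrate, applied for 2 h at room temperature after 16 h compound exposure at 37 °C. Cells were the p53RE-bla HCT-116 line, with beta-lactamase driven by p53 response elements.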

[2] = qHTS assay for small molecule agonists of the p53 signaling pathway - cell viability (AID 651633; calls by dose curve; note: nearly all actives have a fitted effect of over 30% in size); conditions: p53RE-bla HCT-116 viability, ATP luminescence, 16 h; series mostly up to 83.3 µM
Summary of the method: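 Viability counter-read: CellTiter-Glo luminescence (30 min, room temperature) in the same p53RE-bla plates. These plates had been exposed to compounds for 16 h at 37 C.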

[3] = qHTS assay for small molecules that induce genotoxicity in human embryonic kidney cells expressing luciferase-tagged ATAD5 - cell viability (AID 651634; calls by dose curve; note: nearly all actives have a fitted effect of over 25% in size); conditions: HEK293T ATAD5-luc cells viability, CellTiter-Fluor, 15.5 h; series mostly up to 83.3 µM
Summary of the method: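 Quantitative high-throughput format. HEK293T cells expressing ATAD5 fused to luciferase were plated at 2,000 cells/well and treated 15.5 hr with compound versus DMSO. Viability was determined by fluorescent live-cell protease substrate, 30 min at 37C.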

[4] = qHTS assay for small molecule disruptors of the mitochondrial membrane potential - cell viability (AID 720634; calls by dose curve;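 note: human HepG2 liver cancer cells; nearly all actives have a fitted effect of over 20% in size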); conditions: HepG2 viability, ATP luminescence (CellTiter-Glo), 1 h; series mostly up to 83.2 µM
Summary of the method: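 Same-well counter-screen: following the MMP dye addition, CellTiter-Glo was added to 1 hr compound-treated HepG2 cells and luminescence read after 30 min at room temperature.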

[5] = qHTS assay to test for compound auto fluorescence at 590 nm (red) in HepG2 cells (AID 720674); conditions: HepG2 autofluorescence, red 540/590 nm, 1 h; series mostly up to 46 µM
Summary of the method: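 We screened compounds on adherent HepG2 cells, incubating them for an hour at 37 C in 5% CO2 before reading emission at 590 nm under 540 nm excitation; values reflect equivalence to Rose Bengal sodium fluorescence.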

[6] = qHTS assay to test for compound auto fluorescence at 535 nm (green) in HepG2 cells (AID 720675); conditions: green autofluorescence 485/535 nm, 1 h; series mostly up to 46 µM
[7] = qHTS assay to test for compound auto fluorescence at 460 nm (blue) in HEK293 cells (AID 720678); conditions: blue autofluorescence 405/460 nm; series mostly up to 46 µM
Summary of the method: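 HEK293 cells (2,000/well, medium with 10% dialyzed FBS) attached 4-5 hr, then exposed to compound overnight at 37C, 5% CO2. Blue fluorescence read at 405/460 nm, with triamterene as reference fluorophore.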

[8] = qHTS assay to test for compound auto fluorescence at 590 nm (red) in HEK293 cells (AID 720679); conditions: red autofluorescence 540/590 nm; series mostly up to 46 µM
Summary of the method: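 HEK293 cells (2,000/well, 10% dialyzed FBS) attached 4-5 hr, then dosed with compound or DMSO and incubated overnight at 37C, 5% CO2. Red fluorescence read at 540/590 nm, Rose Bengal sodium as reference fluorophore.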

[9] = qHTS assay to test for compound auto fluorescence at 460 nm (blue) in HEK293 cell free culture (AID 720681); conditions: cell-free medium, autofluorescence 405/460 nm (blue); series mostly up to 46 µM
Summary of the method: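 Blue fluorescence (Ex 405/Em 460 nm, triamterene-equivalent) was read immediately after pin transfer of compound or DMSO into medium (DMEM, 10% FBS) without cells.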

[10] = qHTS assay to test for compound auto fluorescence at 535 nm (green) in HEK293 cell free culture (AID 720682); conditions: cell-free medium, green autofluorescence 485/535 nm; series mostly up to 46 µM
Summary of the method: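 Compounds were pin-transferred into cell-free DMEM with 10% FBS, and green fluorescence was read at excitation 485 nm and emission 535 nm. Intensities were expressed as fluorescein-equivalent values.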

[11] = qHTS assay to test for compound auto fluorescence at 590 nm (red) in HEK293 cell free culture (AID 720683); conditions: cell-free medium autofluorescence, Ex540/Em590 red; series mostly up to 46 µM
Summary of the method: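 Red-channel autofluorescence of compounds in culture medium (DMEM, 10% FBS), no cells, measured at 540/590 nm. Rose Bengal sodium is the reference fluorophore for equivalence.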

[12] = qHTS assay to test for compound auto fluorescence at 590 nm (red) in HepG2 cell free culture (AID 720684); conditions: cell-free medium autofluorescence, red 540/590 nm; series mostly up to 46 µM
Summary of the method: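 No cells present: MEM + 10% FBS only. Compound pinned in, red label read (540/590 nm). Activity = fluorescence equivalent to Rose Bengal sodium.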

[13] = qHTS assay to test for compound auto fluorescence at 460 nm (blue) in HepG2 cell free culture (AID 720685); conditions: Cell-free culture medium, blue autofluorescence 405/460 nm; series mostly up to 46 µM
Summary of the method: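 Cell-free plates of MEM plus 10% FBS received 23 nL compound or DMSO vehicle; blue-channel (405/460 nm) intensity scored against triamterene as reference fluorophore.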

[14] = qHTS assay to test for compound auto fluorescence at 535 nm (green) in HepG2 cell free culture (AID 720686); conditions: Cell-free medium, green autofluorescence 485/535 nm; series mostly up to 46 µM
[15] = qHTS assay to test for compound auto fluorescence at 460 nm (blue) in HepG2 cells (AID 720687); conditions: autofluorescence 405/460 nm, 1 h; series mostly up to 46 µM
Summary of the method: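 Blue-channel autofluorescence (Ex/Em 405/460 nm, triamterene-equivalent) was measured after 1 hr compound exposure at 37 C, 5% CO2. Cells were HepG2, plated overnight at 37 C in MEM plus 10% FBS.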

[16] = molecular target: Glucocorticoid receptor (Homo sapiens) (UniProt P04150); experiment: qHTS assay to identify small molecule agonists of the glucocorticoid receptor (GR) signaling pathway (AID 720691; active = well fitted activation curve with a large enough effect in the signal ratio in the repeat runs, not every such curve was filed as active; the % refers to the signal ratio); conditions: GR-bla HeLa, beta-lactamase reporter ratio, 18 h; activation: at 62.4 µM (top of the series)
Summary of the method: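 A HeLa cervical cancer line expressing GR and a glucocorticoid response element-driven beta-lactamase gene is treated with compounds for 18 h; LiveBLAzer B/G FRET substrate is then applied and fluorescence read.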

[17] = qHTS assay to test for compound auto fluorescence at 535 nm (green) in HEK293 cells (AID 720680); conditions: green autofluorescence 485/535 nm; series mostly up to 46 µM
[18] = molecular target: Glucocorticoid receptor (Homo sapiens) (UniProt P04150); experiment: qHTS assay to identify small molecule antagonists of the glucocorticoid receptor (GR) signaling pathway (AID 720692; active = well fitted inhibition curve with a large enough effect in the signal ratio in the repeat runs, not every such curve was filed as active; the % refers to the signal ratio; note: potency is the fitted concentration of half-maximal effect); conditions: GR-bla HeLa, beta-lactamase FRET ratio, dexamethasone-stimulated, 18 h; series mostly up to 58.5 µM
Summary of the method: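 GRE-bla HeLa line, dex-stimulated (5 nM final). Compound exposure 18 h, 37 C. Beta-lactamase FRET read after 2 h RT substrate.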

[19] = qHTS assay for small molecules that induce genotoxicity in human embryonic kidney cells expressing luciferase-tagged ATAD5 (AID 651632); conditions: HEK293T ATAD5-luciferase induction, 16 h; series mostly up to 83.3 µM; note: nearly all actives have a fitted effect of over 15% in size
Summary of the method: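 Test compounds were delivered by pin tool onto HEK293T reporter cells (2,000/well) expressing ATAD5 fused to luciferase. After 16 hr at 37C, 5% CO2, Amplite was added for 30 min at room temperature and luminescence was measured.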

[20] = qHTS assay for small molecule disruptors of the mitochondrial membrane potential (AID 720635); conditions: HepG2 mitochondrial membrane potential, Mito-MPS dye ratio; series mostly up to 83.2 µM
Summary of the method: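 Mitochondrial membrane potential tracked with Mito-MPS dye, red aggregates (ex 540/em 590 nm) against green monomers (ex 490/em 535 nm). Compound treatment 1 hr at 37C, dye 30 min in HepG2.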

Sequence of Glucocorticoid receptor (Homo sapiens) (P04150 whole entry, looked up): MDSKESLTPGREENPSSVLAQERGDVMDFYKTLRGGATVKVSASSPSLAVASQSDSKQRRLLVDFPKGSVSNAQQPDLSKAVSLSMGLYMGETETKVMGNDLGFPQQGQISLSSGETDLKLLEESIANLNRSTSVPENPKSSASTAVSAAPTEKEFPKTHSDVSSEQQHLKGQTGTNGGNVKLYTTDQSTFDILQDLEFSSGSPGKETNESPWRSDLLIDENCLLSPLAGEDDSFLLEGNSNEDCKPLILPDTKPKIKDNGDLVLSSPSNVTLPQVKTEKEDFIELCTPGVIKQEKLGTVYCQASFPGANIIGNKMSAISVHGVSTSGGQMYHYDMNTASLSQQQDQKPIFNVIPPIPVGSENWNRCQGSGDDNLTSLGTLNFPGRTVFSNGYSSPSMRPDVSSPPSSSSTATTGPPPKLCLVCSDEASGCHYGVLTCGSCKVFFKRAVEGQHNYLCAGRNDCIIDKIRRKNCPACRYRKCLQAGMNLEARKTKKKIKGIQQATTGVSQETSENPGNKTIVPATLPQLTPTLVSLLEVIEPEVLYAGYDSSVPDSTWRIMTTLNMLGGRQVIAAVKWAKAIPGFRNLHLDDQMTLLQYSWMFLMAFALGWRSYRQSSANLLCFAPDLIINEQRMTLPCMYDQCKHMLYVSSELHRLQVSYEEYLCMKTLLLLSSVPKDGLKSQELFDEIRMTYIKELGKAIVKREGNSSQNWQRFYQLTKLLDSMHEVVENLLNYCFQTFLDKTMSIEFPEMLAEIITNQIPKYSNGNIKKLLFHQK

SMILES	Potency [1]	Potency [2]	Potency [3]	Potency [4]	Potency [5]	Potency [6]	Potency [7]	Potency [8]	Potency [9]	Potency [10]	Potency [11]	Potency [12]	outcome [13]	Potency [14]	outcome [15]	Potency [16]	Potency [17]	Potency [18]	Potency [19]	Potency [20]
CC1(O)CCC(C(C)(C)O)CC1 (stereo not given)	inactive	inactive	inactive	inactive	inactive	inactive	inactive	inactive	inactive	inactive	inactive	inactive	inactive	inactive	inactive	inactive				
CC1=C(/C=C/C(C)=C/C=C/C(C)=C/C=C/C=C(C)/C=C/C=C(C)/C=C/C2=C(C)C[C@@H](O)CC2(C)C)C(C)(C)C[C@H](O)C1	29.8 µM (active)				inactive	inactive	inactive	inactive	inactive	inactive	inactive	inactive	inactive	inactive	inactive	inactive	inactive	23.9 µM (active)		
O=P(O)(O)OC[C@H]1O[C@](O)(COP(=O)(O)O)[C@@H](O)[C@@H]1O		inactive	inactive	inactive	inactive	inactive	inactive	inactive	inactive	inactive	inactive	inactive	inactive	inactive	inactive		inactive		inactive	inactive
NC[C@@H]1O[C@H](O[C@H]2[C@@H](O)[C@H](O[C@@H]3[C@@H](O)[C@H](N)C[C@H](N)[C@H]3O[C@H]3O[C@H](CN)[C@@H](O)[C@H](O)[C@H]3N)O[C@@H]2CO)[C@H](N)[C@@H](O)[C@@H]1O		inactive	inactive	inactive	inactive	inactive	inactive	inactive	inactive	inactive	inactive	inactive	inactive	inactive	inactive		inactive		inactive	inactive
CC(O)[C@H]1CC[C@H]2[C@@H]3CC[C@@H]4C[C@@H](O)CC[C@]4(C)[C@H]3CC[C@]12C (stereo not given in full)		inactive	inactive	inactive	inactive	inactive	inactive	inactive	inactive	inactive	inactive	inactive	inactive	inactive	inactive		inactive		inactive	inactive
C=CCOc1ccc(CC(=O)O)cc1Cl	inactive	inactive			inactive	inactive	inactive	inactive	inactive	inactive	inactive		inactive	inactive	inactive		inactive			
CCCCC[C@H](O)/C=C/[C@@H]1[C@H]2C/C(=C/CCCC(=O)O)O[C@H]2C[C@H]1O		inactive	inactive	inactive	inactive	inactive	inactive	inactive	inactive	inactive	inactive	inactive		inactive	inactive		inactive		inactive	inactive
CCCCCCCCCCCCCCCCCCCCCCO		inactive	inactive	inactive	inactive	inactive	inactive	inactive	inactive	inactive	inactive	inactive	inactive	inactive	inactive	inactive	inactive	inactive	inactive	inactive
CCCC(=O)Nc1c(I)cc(I)c(CC(CC)C(=O)O)c1I (stereo not given)		inactive	inactive	inactive	inactive	inactive	inactive	inactive	inactive	inactive	inactive	inactive	inactive	inactive	inactive	inactive	inactive	inactive	inactive	inactive
FC(F)(F)C(F)(F)C(F)(F)C(F)(F)C(F)(F)C(F)(F)F		inactive	inactive	inactive	inactive	inactive	inactive	inactive	inactive	inactive	inactive	inactive	inactive	inactive	inactive	inactive	inactive	inactive	inactive	inactive
CCOC(=O)[C@@H](N)CS		inactive	inactive	inactive	inactive	inactive	inactive	inactive	inactive	inactive	inactive	inactive	inactive	inactive	inactive	inactive	inactive	inactive	inactive	inactive
O=[N+]([O-])O[C@@H]1CO[C@H]2[C@@H]1OC[C@@H]2O		inactive	inactive	inactive	inactive	inactive	inactive	inactive	inactive	inactive	inactive	inactive		inactive	inactive	inactive	inactive	inactive	inactive	inactive
